High-throughput results deposited in PubChem BioAssay by National Center for Advancing Translational Sciences (NCATS).
An excerpt weighted towards active compounds, which were near 17% of everything screened.
HepG2 viability – counter-screen for TGF-b inhibitors: cytotoxicity in HepG2 cells; actives 0.76% (n = 410,000); Potency, µM (top dose mostly 46.1 µM), without a hit: at the highest dose activity change, negative = cytotoxicity, actives largely listed as cytotoxic; HepG2 CAGA-GFP viability, ATP luminescence, 18 h
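HepG2 CAGA-GFP cells (1000/well, DMEM with 1% FBS) received compound, then TGF-beta at 500 pg/mL final, and were incubated 18 hours at 37 degrees C. Viability was read by CellTiter-Glo luminescence. Media-only wells were set as complete cell-killing and DMSO as no toxicity.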
HT1080 IDH1KD tx – HT-1080 IDH1 knockdown cell toxicity (counter line); HT-1080 IDH1 knockdown viability, ATP luminescence, 48 h; Potency, µM (highest dose often 46.1 µM), inactives show top-dose activity, negative = toxicity, actives largely listed as cytotoxic; actives 2% (n = 360,000); AID 686971;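 also: 0% = DMSO wells and -100% = cell-free medium wells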
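Using the IDH1-knockdown HT-1080 line run in the same batch and compound series as the NT line, viability after 48 h at 37 °C was determined by CellTiter-Glo luminescence and expressed as % activity.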
DT40 TDP1 no CPT – qHTS for Inhibitors of human tyrosyl-DNA phosphodiesterase 1 (TDP1): qHTS in cells in absence of CPT; DT40 Tdp1-/- hTDP1 cells, no CPT, ATP luminescence, 48 h; AID 686978, 2013; actives 15% (n = 420,000); Potency, µM (highest dose often 46.2 µM), for the others: top-dose activity change, negative = growth inhibition, most hits filed as inhibitors; also: % is scaled to controls: 0 for no effect and ±100 for the full control effect; nearly all actives have a fitted effect of over 55% in size
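Growth of hTDP1-complemented DT40 Tdp1-knockout cells is measured by ATP luminescence after at least 48 hr compound exposure at 37 °C, with DMSO substituting for the 20 nM CPT used in the parallel screen.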
HT1080-NT tox – kills 2HG-producing HT-1080-NT fibrosarcoma cells | AID 686970 | HT-1080-NT fibrosarcoma viability, CellTiter-Glo ATP luminescence, 48 h | Potency, µM (series often up to 46.1 µM), without a hit: top-dose activity, negative = less viability, usual class: cytotoxic | actives 1.6% (n = 360,000);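 also: NT is the 2HG producing partner of a matched IDH1 knockdown line; 0% = DMSO-treated cells and -100% = media-only wells without cells; nearly all actives have a fitted effect of over 55% in size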
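HT-1080-NT fibrosarcoma cells (2HG-overproducing), 750 cells/well in RPMI with 5% FBS, dosed after 2 h and incubated 48 h at 37C. CellTiter-Glo luminescence normalized to DMSO and no-cell wells; concentration-response curves fitted and classed.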
DT40 TDP1 CPT – DT40-hTDP1 cell growth loss with CPT; chicken DT40 Tdp1-/-;hTDP1 cells + 20 nM CPT, ATP luminescence, 48 h; Potency, µM (highest dose often 46.2 µM), without a hit: at the highest dose activity change, negative = growth inhibition, hits mostly inhibitors; actives 12% (n = 420,000); AID 686979; also: % is scaled to controls: 0 for no effect and ±100 for the full control effect; nearly all actives have a fitted effect of over 55% in size
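Chicken DT40 Tdp1-/- cells stably complemented with human TDP1 were seeded at 400 cells/well in medium containing 20 nM camptothecin, exposed to pin-transferred compounds, and grown at 37 °C for at least 48 hr. Viability was read as ATP luminescence.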
TGFb SMAD3 inh – TGF-b pathway inhibition. actives 1.2% (n = 410,000). Potency, µM (series often up to 46.1 µM), for the others: top-dose activity, negative = inhibition, actives largely listed as inhibitors. HepG2 CAGA-GFP TGF-b/SMAD3 reporter, GFP fluorescence, 18 h; TGF-beta stimulated, 500 pg/mL final; also: % is scaled to controls: 0 for no effect and ±100 for the full control effect; nearly all actives have a fitted effect of over 65% in size
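Cell-based qHTS in HEPG2 carrying a CAGA-GFP Smad reporter; compounds added before 500 pg/mL final TGF-beta, 18 h incubation at 37 degrees C, GFP fluorescence quantified per cell by imaging cytometry.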
An asterisk follows results filed as active; ? = inconclusive; . = no result given. Calls follow the shape of the dose curve; as a rule, active = well fitted curve in the direction sought with a large enough effect; inconclusive = small, poorly fitted or top-dose-only effect, or another doubt; inactive = no such curve, though single readings can be large; an effect the other way counts as inactive or inconclusive. Potency is read from the fitted curve at half-maximal effect.

SMILES	HepG2 viability	HT1080 IDH1KD tx	DT40 TDP1 no CPT	HT1080-NT tox	DT40 TDP1 CPT	TGFb SMAD3 inh
CC1C(=O)NN=C1C(=O)N/N=C/c1ccco1 (stereo not drawn)	-3%	18%	?	-4%	?	3%
COc1ccc(CCNS(=O)(=O)c2ccc3c(c2)OCCO3)cc1OC	4%	-6%	-23%	0%	-21%	0%
Cc1ccc(CNC(=O)C2CCCN(c3nn4c(=O)cc(C)nc4s3)C2)cc1 (stereo not drawn)	0%	5%	?	8%	10%	0%
CCCCC(=O)N(C)c1c(C)nc2ccc(C(=O)NCCN(C)C)cn12	2%	19%	-7%	-4%	-1%	5%
CC1C(=O)NN=C1C(=O)N/N=C\C(Br)=C\c1ccccc1 (stereo not drawn)	-6%	-22%	15µM*	-11%	6.5µM*	7%
CCOC(=O)N1CCN(C(=O)CSc2nc3ccccc3c(=O)n2-c2ccccc2)CC1	4%	2%	?	-3%	?	3.2µM*
COCCCNC(=S)N1CCN(C(c2ccccc2)c2ccccc2)CC1	1%	0%	?	-1%	-33%	4%
Cc1ccc(-n2nnnc2CNC(=O)c2cc(C(F)(F)F)cc(C(F)(F)F)c2)cc1C	-27%	.	16µM*	.	?	?
O=C(Nc1ccc(F)c(Cl)c1)c1cc(C2CCCCN2C(=O)CCCc2ccccc2)on1 (stereo not drawn)	-32%	-4%	18µM*	-1%	?	-15%
COc1ccc(NC(=O)CCCN2C(=O)C(c3ccccc3)Oc3cccnc32)c(OC)c1 (stereo not drawn)	-15%	-2%	23µM*	-4%	18µM*	-11%
CC(O)CNc1nc2c(c(=O)n(C)c(=O)n2C)n1CCc1ccccc1 (stereo not drawn)	-33%	-18%	16µM*	1%	?	-17%
Fc1ccc(-c2nc(-c3cccs3)c(-c3cccs3)[nH]2)cc1	-21%	.	?	.	?	-26%
Cc1cccc(CCN=c2c([N+](=O)[O-])nn(-c3ccccc3)n2O)c1	-25%	-8%	?	-3%	15µM*	-27%
Cc1nc2ccc(NS(=O)(=O)c3ccc4c(c3)OCCO4)cc2s1	-34%	-12%	1.5µM*	-7%	1.8µM*	?
CCCOP(=O)(c1ccc(N(C)C)cc1)C(O)c1ccc(Cl)cc1 (stereo not drawn)	-4%	-7%	-20%	-12%	4%	-16%
c1ccc(-c2nnsc2-c2ccccc2)cc1	-5%	1%	20%	7%	-3%	3%
Cc1nn(C(C)(C)C)c(OC(=O)c2cccc(F)c2)c1Sc1ccccc1	-58%	.	?	.	?	?
